Source: PubChem
Shown are actives, neighbours in structure and some others; about 5.7% of the full set was active somewhere.
AHR act: activators of human aryl hydrocarbon receptor | P35869 | AHR-responsive luciferase reporter cells, luminescence | activation, % at 5 µM | 2.5% of 320,000 active | AID 2796; in the data active = activation above about 47%;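 also: 0% = vehicle wells and 100% = reference agonist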
hcDAF-12 act: activates DAF-12 receptor from parasite H. contortus; HEK293 hcDAF-12 lit1-tk-luc reporter, luminescence; 0% DMSO, 100% Δ7-dafachronic acid; activation, % at 6.8 µM; 1.4% of 370,000 active; AID 652067;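 active = activation above the mean of all tested compounds plus 3 SD, cut at about 5.5% in these data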;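 also: 100% = response to 3 µM Δ7-dafachronic acid high control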
DAX1 inh-1: DAX1 (NR0B1) inhibition, primary screen; HEK293T StAR-luciferase reporter, SF-1/DAX-1 repression relief; inhibition, % at 6.8 µM; 1.1% of 370,000 active; AID 652010;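 active = inhibition above the mean over all tested compounds plus 3 SD, cut at about 3.6% in these data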;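 also: 0% = DAX-1 cells with DMSO and 100% = cells lacking DAX-1 with DMSO; higher inhibition means more luminescence from relief of DAX-1 repression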
ssDAF-12 act: S. stercoralis DAF-12 activation, primary screen | HEK293 ssDAF-12/GRIP1 lit1-tk-luc reporter, luminescence; % of 3 µM dafachronic acid response | activation, % at 6.8 µM | 1% of 370,000 active | AID 652126;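 active = activation above the mean over all tested compounds plus 3 SD, cut at about 0.9% in these data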;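 also: 0% = DMSO-only wells and 100% = 3 µM delta7-dafachronic acid wells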
hgDAF-12 ag: agonists of H. glycines DAF-12 nuclear receptor; HEK293 GAL4-hgDAF12 UAS-luciferase reporter, agonist luminescence; normalized to butyrate control; activation, % at 6.8 µM; 1.8% of 370,000 active;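 active = activation above a cutoff set at the mean of all screened compounds plus 3 SD, cut at about 10% in these data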;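 also: 0% = DMSO wells and 100% = sodium butyrate wells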
DAX1 inh-2: NR0B1 (DAX1) inhibition. P51843. HEK293 Gal4-DAX1 luciferase reporter, luminescence. inhibition, % at 6.75 µM. 0.99% of 340,000 active;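 active = inhibition above the mean over all tested compounds plus 3 SD, cut at about 4.2% in these data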;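 also: 0% = DAX1-transfected cells with DMSO and 100% = empty-vector control cells with DMSO; inhibition shows as a rise in luminescence from relieved DAX1 repression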
Target sequence (P51843 207-470 limits assumed): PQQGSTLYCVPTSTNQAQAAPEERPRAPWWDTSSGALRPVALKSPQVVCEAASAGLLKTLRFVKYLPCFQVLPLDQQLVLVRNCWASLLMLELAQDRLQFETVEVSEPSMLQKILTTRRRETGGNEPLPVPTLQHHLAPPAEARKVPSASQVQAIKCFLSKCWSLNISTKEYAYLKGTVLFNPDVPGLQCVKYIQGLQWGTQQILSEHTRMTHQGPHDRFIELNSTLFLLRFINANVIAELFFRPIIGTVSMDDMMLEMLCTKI
DAX1 inh confirm: confirmation of human DAX1 (NR0B1) inhibitors. inhibition, % at 6.8 µM. HEK293T StAR-promoter luciferase reporter, SF-1/DAX-1 repression. shares compounds with DAX1 inh-1. 87% of 2,400 active;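 active = inhibition above the average of every tested compound plus 3 SD, cut at about 3.8% in these data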;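 also: 0% = DAX-1 cells with DMSO and 100% = no DAX-1 control cells with DMSO; active compounds raise luminescence by relieving repression of the StAR reporter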
Target sequence (P51843 whole entry, looked up): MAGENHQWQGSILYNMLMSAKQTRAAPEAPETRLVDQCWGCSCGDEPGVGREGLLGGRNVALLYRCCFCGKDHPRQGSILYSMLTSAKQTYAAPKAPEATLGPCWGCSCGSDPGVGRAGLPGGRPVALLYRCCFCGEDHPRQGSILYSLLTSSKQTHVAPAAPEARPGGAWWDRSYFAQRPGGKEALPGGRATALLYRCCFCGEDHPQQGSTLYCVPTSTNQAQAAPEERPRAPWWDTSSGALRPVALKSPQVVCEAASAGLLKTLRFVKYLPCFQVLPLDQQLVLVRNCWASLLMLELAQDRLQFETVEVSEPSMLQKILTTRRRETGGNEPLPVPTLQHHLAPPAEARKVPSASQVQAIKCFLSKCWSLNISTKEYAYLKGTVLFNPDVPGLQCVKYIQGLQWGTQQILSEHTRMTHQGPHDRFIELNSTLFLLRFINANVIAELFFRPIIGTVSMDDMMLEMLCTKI
SF1 AF2mut Luc: counter-screen for DAX1 inhibitors: nonselective inhibitors with SF-1 AF2 mutant; shares compounds with DAX1 inh-1; HEK293 StAR-luciferase, luminescence; inhibition, % at 6.8 µM; 78% of 2,400 active; AID 652136;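 active = inhibition above the mean of all tested compounds plus 3 SD, cut at about 3% in these data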;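 also: 0% = DAX-1 transfected cells with DMSO and 100% = cells without DAX-1 with DMSO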
LXR ag: counter-screen for hcDAF-12 agonists: agonists of human LXR-beta | shares compounds with hcDAF-12 act | HEK293 Gal4-LXR tk-luc reporter, luminescence, 24 h; normalized: DMSO 0%, positive control 100% | activation, % at 6.8 µM | 3,400 tested, under 10 active;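 active = mean percent activation of the reporter above a cutoff set as the average over tested compounds plus their standard deviation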
hcDAF12 conf: confirmation of H. contortus DAF-12 agonists; AID 743032; shares compounds with hcDAF-12 act; HEK293 hcDAF-12 lit1-tk-luc reporter, luminescence; % of Δ7-dafachronic acid response; activation, % at 6.8 µM; 61% of 3,400 active;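 active = mean activation across triplicate tests above the threshold derived from the earlier primary screen, cut at about 5.5% in these data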;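 also: 0% = DMSO only wells and 100% = 3 µM Δ7-dafachronic acid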
Numbers without * were called inactive; nt = no result shown.

SMILES | AHR act | hcDAF-12 act | DAX1 inh-1 | ssDAF-12 act | hgDAF-12 ag | DAX1 inh-2 | DAX1 inh confirm | SF1 AF2mut Luc | LXR ag | hcDAF12 conf
O=C(NCCOc1ccccc1)c1ccccc1NC(=O)C1CCCO1 (configuration not stated) | 1 | 9.0* | 5.6* | 1 | 11* | 1 | 8.3* | 7.3* | 1 | 10*
Brc1cccc(-c2nc3ccc(Br)cn3c2Cc2ccsc2)c1 | nt | 1 | 1 | -1 | 7 | nt | nt | nt | nt | nt
Cc1cc(NC(=O)c2sc3ccccc3c2O)no1 | nt | 12* | 6.5* | 1 | 8 | 1 | 8.1* | 6.2* | 1 | 7.2*
O=C(Nc1ccccc1C(=O)O)c1ccc(NC(=O)C2CCCO2)cc1 (configuration not stated) | 9 | -1 | 0 | -1 | 0 | 1 | nt | nt | nt | nt
O=C(c1ccc2oc(CCc3ccccc3)nc2c1)N1CCC(O)CC1 | 4 | 8.2* | 8.1* | 0 | 11* | 1 | 13* | 4.9* | 1 | 6.9*
O=C1c2ccccc2C(=O)C1c1ccc2ccccc2n1 | 60* | 24* | 5.8* | 4.4* | 20* | 4.2* | 0 | -3 | 2 | 21*
Cc1ccc2oc(C(=O)Nc3cc(C)on3)c(C)c2c1 | 30 | 11* | 5.5* | 2.5* | 11* | 3 | 13* | 8.0* | 2 | 14*
C=CC[N+](C)(C)c1ccc(CCC(=O)CCc2ccc([N+](C)(C)CC=C)cc2)cc1 | -2 | 0 | 0 | -1 | 0 | 0 | nt | nt | nt | nt
O=C(c1cc(-c2ccco2)on1)N1CCN(c2ccccc2)CC1 | -2 | 0 | 1 | -1 | 0 | 0 | nt | nt | nt | nt
C/C(=N\NC(=O)C(N)=O)c1ccc(NC(=O)c2cccs2)cc1 | 4 | 2 | 1 | 0 | 9 | nt | nt | nt | nt | nt
CC(=O)c1cccc(NC(=O)c2ccc(OC3CSC3)cc2)c1 | 6 | 1 | 0 | -2 | 4 | -1 | nt | nt | nt | nt
COC(=O)c1ccc(-n2c(C)cc(C(=O)COC(=O)C3=COCCO3)c2C)cc1 | -2 | -1 | -2 | -1 | 3 | 1 | nt | nt | nt | nt
Cc1cc(C(=O)COC(=O)C2=COCCO2)c(C)n1-c1cccc(F)c1 | -3 | 7.2* | 9.3* | 1.0* | 11* | 1 | 13* | 4.0* | 1 | 4
CC(C)(C)NC(=O)NC(=O)COC(=O)COc1ccc(Cl)cc1Cl | 1 | 0 | 0 | -2 | 1 | 1 | nt | nt | nt | nt
CCOc1cccc2cc(-c3csc(NC(=O)CCC(=O)NCCCN4CCC(C)CC4)n3)c(=O)oc12 | 19 | nt | nt | nt | nt | nt | nt | nt | nt | nt
Cn1cccc1C(=O)OCc1csc(-c2ccccc2)n1 | 40 | 16* | 5.3* | 3.1* | 16* | 2 | 14* | 8.0* | 2 | 17*
O=C(N/N=C/C(Br)=C/c1ccccc1)C(O)c1ccccc1 (configuration not stated) | 8 | -1 | 0 | -1 | -1 | 0 | nt | nt | nt | nt
COc1ccc(-n2ncc3c(NCC(C)C)ncnc32)cc1 | -6 | 9.8* | 5.0* | 1 | 11* | 0 | 13* | 4.1* | 2 | 5.7*
CC(C)(C)NC(=O)NC(=O)COc1ccc(Br)cc1Br | 3 | 6.6* | 7.5* | 0 | 17* | 2 | 18* | 6.0* | 2 | 9.5*
COC(=O)C1=C(C)NC(C)=C(C(=O)OC)C1c1ccc2ccccc2n1 | 22 | 1 | 0 | 0 | -1 | 0 | nt | nt | nt | nt
O=C(COc1ccc(Cl)cc1Cl)Nc1ccc(Cl)cn1 | -2 | 8.8* | 6.2* | 0 | 11* | 1 | 8.3* | 3.5* | 2 | 8.1*
Fc1ccc(/C=N/NC2=Nc3cccc4cccc2c34)cc1 | 23 | 15* | 5.2* | 2.2* | 22* | 3 | 10* | 8.4* | 1 | 11*
Cn1c(/C=C/c2ccccc2)nc2ccccc21 | 3 | 9.0* | 4.6* | 0 | 11* | -4 | 6.6* | 2 | 1 | 14*
COc1ccc(-n2nc3cc(C)c(N)c(Br)c3n2)cc1 | 49* | 20* | 5.2* | 3.2* | 14* | 3 | 10* | 4.8* | 2 | 17*
O=c1ccc2ccccc2o1 | -3 | 0 | 0 | 0 | 4 | 0 | nt | nt | nt | nt
SMILES | AHR act | hcDAF-12 act | DAX1 inh-1 | ssDAF-12 act | hgDAF-12 ag | DAX1 inh-2 | DAX1 inh confirm | SF1 AF2mut Luc | LXR ag | hcDAF12 conf
NC(=O)c1sc2nc3c(cc2c1N)CCCCCC3 | 6 | 2 | 1 | -1 | 7 | 0 | nt | nt | nt | nt
CCOc1ccc(OCc2cccc(C(=O)O)c2)cc1 | -17 | 8.8* | 6.6* | 1.0* | 11* | -6 | 15* | 7.9* | 2 | 15*
Cc1ccc2nc(N(CCN(C)C)C(=O)c3ccc4ccccc4c3)sc2c1 | 2 | nt | nt | nt | nt | 0 | nt | nt | nt | nt
O=C(O)c1ccc(N/N=C/c2ccc3nccnc3c2)cc1 | -10 | -6 | -2 | -4 | -14 | -8 | nt | nt | nt | nt
O=C(O)c1ccc(N/N=C/C(Br)=C/c2ccccc2)cc1 | 7 | 8.1* | 5.2* | 1 | 22* | -1 | 13* | 4.2* | 2 | 13*
Cc1ccsc1C(=O)OCc1csc(-c2ccccc2)n1 | 18 | 13* | 4.7* | 2.7* | 16* | 1 | 21* | 14* | 1 | 14*
CC(C)(C)c1[nH]ncc1[N+](=O)[O-] | -1 | 2 | 0 | -1 | 0 | -1 | nt | nt | nt | nt
O=C(O)c1ccc(N/N=C/c2cccc(F)c2)cc1 | 19 | 7.1* | 6.3* | 1.2* | 21* | 0 | 15* | 8.3* | 1 | 10.0*
Nc1nn2cc(-c3ccccc3)nc2c2ccccc12 | 46 | 19* | 11* | 6.0* | 21* | 2 | 19* | 10* | 2 | 21*
Cc1ccc2nc(-c3sc4nc(C)ccc4c3N)[nH]c2c1 | 2 | 14* | 5.8* | 3.2* | 15* | -2 | 19* | 13* | 3 | 28*
O=C(Nc1ccccc1)OC[C@@H]1CSCCS(=O)(=O)N1 | nt | 1 | 3 | 0 | 1 | nt | nt | nt | nt | nt
CCCCC(=O)N1CCN(c2nc3ccc(OCC)cc3s2)CC1 | 8 | -1 | 0 | -1 | -2 | -2 | nt | nt | nt | nt
